Results filed as inconclusive are left out. Active and inactive are the calls of the source. Unless noted, calls follow the shape of the dose curve; as a rule, active = well fitted curve in the direction sought with a large enough effect; inconclusive = small, poorly fitted or top-dose-only effect, or another doubt; inactive = no such curve, though single readings can be large; an effect the other way counts as inactive or inconclusive. Peptide text beside a SMILES is read from it.

The nature of assay [1]: Confirmation and Secondary Assay for Modulators of Hemoglobin Beta Chain Splicing at IVS2 654 locus (AID 910).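 Also: HeLa cells stably carrying EGFP split by mutant beta-globin IVS2-654 intron; per-well total GFP intensity by laser scanning cytometry after 2-day treatment; % of control where 0% means no effect.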 The gist of the method:
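Readout: per-well total peak green fluorescence (488 nm ex, 500–520 nm em) from objects 5–250 µm, reflecting correct splicing of an EGFP-654 reporter. Compounds were applied for 2 days at 37 °C to overnight-plated HeLa EGFP-654 cells; controls were DMSO and 500 nM IVS2-654 PNA.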

Assay [2] in a line: Confirmation and Secondary Assay for Modulators of Hemoglobin Beta Chain Splicing at IVS2 705 locus (AID 930).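 Also: HeLa cells stably expressing the EGFP-705 splicing reporter; GFP fluorescence per well restored by corrected splicing of the IVS2-705 intron in EGFP; % of control where 0% means no effect.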 The gist of the method: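 Per-well GFP, captured at 1 x 8 µm resolution with 488 nm excitation, served as the read-out for HeLa EGFP-705 cells incubated 2 days with test compound versus DMSO.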
The nature of assay [3]: qHTS Assay for Lipid Storage Modulators (AID 1519; calls by dose curve; as to activity change, negative = inhibition: % is scaled to controls: 0 for no effect and ±100 for the full control effect). Particulars: Drosophila S3 cells, BODIPY lipid droplet/cell ratio, laser cytometry, cells loaded with oleic acid; for activity change, negative = inhibition: at 57.5 µM (top of the series). In short, it runs like this: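 Cells seeded at 5,000 per well were treated with compounds over a concentration series and loaded with oleic acid (400 uM, as added). Lipid droplet fluorescence (488 nm excitation, 500-530 nm channel) was read by laser-scanning cytometry and normalized to 20 uM Triacsin C.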

For assay [4], the target named is Ubiquitin carboxyl-terminal hydrolase 1 (Homo sapiens) (UniProt O94782). Put plainly: Inhibitors of USP1/UAF1: Pilot qHTS (AID 504865).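 Also: rhodamine fluorescence freed from ubiquitin-rhodamine substrate followed over time; top concentration of the series differs between compounds; % is scaled to controls: 0 for no effect and ±100 for the full control effect; nearly all actives have a fitted effect of over 35% in size.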 In short, it runs like this: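 USP1/UAF1 complex at 1 nM preincubated 15 min at room temperature with compound, then Ub-Rho substrate added at 150 nM final. Fluorescence (480/540 nm) read kinetically in 50 mM HEPES pH 7.8, 0.5 mM EDTA, 1 mM TCEP, 0.1 mg/ml BSA, 0.01% Tween-20.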

Assay [5] has as its target Cytochrome P450 3A4 (Homo sapiens) (UniProt P08684). Briefly: qHTS Assay for Activators of Cytochrome P450 3A4 (AID 885). Also: nearly all actives have a fitted effect of over 65% in size. The gist of the method: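 Human CYP3A4 (20 nM) with Luciferin-PPXE at 25 uM (its KM) in 200 mM KPO4; 10 min compound preincubation, then NADPH regeneration and 60 min reaction at RT. Luciferin read by luminescence; normalized to 57 uM ketoconazole full inhibition.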

The mark [6] stands for this setting: measured here: cell count channel max response.
Where [7] appears, read: measured here: lipid channel max response.

Cytochrome P450 3A4 (Homo sapiens), sequence (P08684 whole entry, looked up): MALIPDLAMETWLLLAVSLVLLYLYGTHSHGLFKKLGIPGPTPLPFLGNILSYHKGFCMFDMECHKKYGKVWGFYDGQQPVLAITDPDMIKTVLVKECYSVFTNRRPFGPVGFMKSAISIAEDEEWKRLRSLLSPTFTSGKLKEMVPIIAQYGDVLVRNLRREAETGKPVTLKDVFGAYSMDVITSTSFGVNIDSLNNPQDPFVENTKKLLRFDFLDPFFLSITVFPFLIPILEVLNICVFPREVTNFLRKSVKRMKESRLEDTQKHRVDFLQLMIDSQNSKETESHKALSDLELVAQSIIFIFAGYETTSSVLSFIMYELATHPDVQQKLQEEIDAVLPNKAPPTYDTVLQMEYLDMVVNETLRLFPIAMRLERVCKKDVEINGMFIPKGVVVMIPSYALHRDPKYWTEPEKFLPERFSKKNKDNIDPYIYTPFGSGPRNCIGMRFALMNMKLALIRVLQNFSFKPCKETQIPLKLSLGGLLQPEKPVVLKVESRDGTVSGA
Ubiquitin carboxyl-terminal hydrolase 1 (Homo sapiens), sequence (O94782 whole entry, looked up): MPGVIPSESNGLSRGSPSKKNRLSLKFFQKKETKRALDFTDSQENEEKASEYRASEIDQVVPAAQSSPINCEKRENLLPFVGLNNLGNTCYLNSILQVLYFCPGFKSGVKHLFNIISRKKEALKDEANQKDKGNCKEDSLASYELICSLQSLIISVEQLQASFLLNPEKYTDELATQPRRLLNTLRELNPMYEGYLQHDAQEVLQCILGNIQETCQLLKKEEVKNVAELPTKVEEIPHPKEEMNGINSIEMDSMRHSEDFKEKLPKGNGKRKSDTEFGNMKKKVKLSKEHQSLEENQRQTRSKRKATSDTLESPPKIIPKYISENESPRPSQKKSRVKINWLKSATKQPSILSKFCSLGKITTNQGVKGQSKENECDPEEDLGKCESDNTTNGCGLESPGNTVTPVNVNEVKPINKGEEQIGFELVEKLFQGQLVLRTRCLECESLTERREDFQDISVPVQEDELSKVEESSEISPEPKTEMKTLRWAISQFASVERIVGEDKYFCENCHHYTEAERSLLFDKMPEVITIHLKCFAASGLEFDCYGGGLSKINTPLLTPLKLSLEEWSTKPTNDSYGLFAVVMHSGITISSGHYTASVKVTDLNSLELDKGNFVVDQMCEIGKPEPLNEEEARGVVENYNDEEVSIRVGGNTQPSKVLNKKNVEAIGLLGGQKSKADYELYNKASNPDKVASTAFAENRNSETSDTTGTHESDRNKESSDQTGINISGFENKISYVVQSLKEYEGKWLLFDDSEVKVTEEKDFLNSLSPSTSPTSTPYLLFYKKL

Take `CC1(C)OC2C(CO)OC(n3cnc4c(=O)[nH]cnc43)C2O1` (stereo unspecified): the Potency result in assay [1], in assay [2] and in assay [4] was “inactive” throughout. Besides, the activity change, negative = inhibition in assay [3] is 1.95% (inactive). For the same compound, the max response in assay [3] (setting [6]) was found to be 3.64%; in assay [3] (setting [7]), 5.67%.

With `NCCCCC(N)C(=O)NC(Cc1ccc(O)cc1)C(=O)NC(CCCCN)C(=O)O` (stereo not drawn) (H-Lys-Tyr-Lys-OH; configuration not given here), the Potency result in assay [1], in assay [2] and in assay [4] was “inactive” throughout. Also, in assay [3], the activity change, negative = inhibition is 1.3% (inactive). Moreover, the max response in assay [3] (setting [6]) was 3.42%; in assay [3] (setting [7]), 5.58%.

For `COC(=O)/C(=C1\OC(=O)C(c2ccccc2)C1=O)c1ccccc1` (stereo unspecified), the Potency result in assay [5], in assay [1], in assay [2] and in assay [4] was “inactive” each time. The activity change, negative = inhibition in assay [3] was 5.87% (inactive). The max response in assay [3] (setting [6]) was determined as 11.1%; in assay [3] (setting [7]), 17.7%.

Regarding `CC(C)=CCc1c(O)cc2oc(C)cc(=O)c2c1O`, the Potency entry in assay [5], in assay [1], in assay [2] and in assay [4] was “inactive” throughout. The activity change, negative = inhibition in assay [3] is 2.12% (inactive). Further, the max response was -3.81% in assay [3] (setting [6]) and -0.981% in assay [3] (setting [7]).

As to `Oc1ccc2c(c1)OC(c1ccc(O)c(O)c1)C(O)C2` (stereo unspecified), the Potency entry in assay [5], in assay [1], in assay [2] and in assay [4] was “inactive” throughout. Further, the activity change, negative = inhibition in assay [3] was 6.52% (inactive). In addition, the figures for the max response in assay [3] (setting [6]) and in assay [3] (setting [7]) were -5.73% and 1.34%, respectively.

On to `COc1c(O)cc2c(-c3ccccc3)cc(=O)oc2c1OC`, for which the Potency result in assay [1], in assay [2] and in assay [4] was “inactive” each time. Also, in assay [3], the activity change, negative = inhibition was 5.27% (inactive). Besides, the max response in assay [3] (setting [6]) stood at 6.33%; in assay [3] (setting [7]), 14.2%.

As to `CC1(C)OC2CC3C4CC(F)C5=CC(=O)CC[C@@]5(C)C4C(O)C[C@@]3(C)[C@]2(C(=O)CO)O1` (stereo partly specified), the Potency result in assay [1] and in assay [4] was “inactive” in each case. In assay [3], the activity change, negative = inhibition is 4.43% (inactive). The values for the max response in assay [3] (setting [6]) and in assay [3] (setting [7]) were 7.91% and 15.6%, respectively.

Regarding `CC1(C)C(=O)C2C[C@]3(O)C4=CC(=O)OC(c5ccoc5)[C@]4(C)CCC3[C@](C)(C2=O)C1CC(=O)O` (stereo partly specified), the Potency result in assay [5], in assay [1], in assay [2] and in assay [4] was “inactive” each time. Further, the activity change, negative = inhibition in assay [3] was 3.73% (inactive). In addition, the max response in assay [3] (setting [6]) worked out at 1.91%; in assay [3] (setting [7]), 6.28%.

For the compound `CCC1OC(=O)C(C)[C@@H](O[C@H]2C[C@@](C)(OC)C(O)C(C)O2)C(C)[C@@H](O[C@@H]2OC(C)CC(N(C)C)C2O)[C@@](C)(O)CC(C)CN(C)C(C)C(O)[C@]1(C)O` (stereo partly specified), the Potency result in assay [1], in assay [2] and in assay [4] was “inactive” in each case. Also, the activity change, negative = inhibition in assay [3] is 0.114% (inactive). Moreover, the max response was determined as 12.3% in assay [3] (setting [6]) and 14.1% in assay [3] (setting [7]).

With `COC1C[C@@H](O[C@@H]2C(C)C(=O)OC(C)C(C)[C@H](OC(C)=O)C(C)C(=O)[C@@]3(CO3)CC(C)C(OC3OC(C)CC(N(C)C)[C@H]3OC(C)=O)C2C)OC(C)[C@@H]1OC(C)=O` (stereo partly specified), the Potency result in assay [1] and in assay [4] was “inactive” throughout. The activity change, negative = inhibition in assay [3] was 6.97% (inactive). Moreover, the max response amounted to 18.9% in assay [3] (setting [6]) and 24.4% in assay [3] (setting [7]).

Turning to `COc1ccc(-c2oc3cc(O[C@@H]4OC(CO)C(O)C(O)C4O)c(OC)c(O)c3c(=O)c2OC)cc1O` (stereo partly specified), the Potency result in assay [5], in assay [1], in assay [2] and in assay [4] was “inactive” each time. Besides, the activity change, negative = inhibition in assay [3] is 2.95% (inactive). The max response in assay [3] (setting [6]) was -7.2%; in assay [3] (setting [7]), -6.13%.

Take `CC1(C)CCCC2(C)C3C(O)CC2(C)C(O)C31` (stereo unspecified): the Potency entry in assay [5], in assay [1], in assay [2] and in assay [4] was “inactive” in each case. In addition, the activity change, negative = inhibition in assay [3] was 1.58% (inactive). In addition, the values for the max response in assay [3] (setting [6]) and in assay [3] (setting [7]) were -2.66% and -0.711%, respectively.

`COC(=O)CC1C(C)(C)C2(O)OC34CC2C(=O)[C@@]1(C)C3CC[C@]1(C)C4=CC(=O)OC1c1ccoc1` (stereo partly specified): the Potency result in assay [1], in assay [2] and in assay [4] was “inactive” each time. Further, in assay [3], the activity change, negative = inhibition was 4.29% (inactive). Moreover, the max response is -0.136% in assay [3] (setting [6]) and 8.19% in assay [3] (setting [7]).

Turning to `C=C1C[C@@]23C[C@@]1(O)CCC2[C@@]12C=CC(O)[C@](C)(C(=O)O1)C2C3C(=O)O` (stereo partly specified), the Potency entry in assay [1] and in assay [4] was “inactive” throughout. Moreover, the activity change, negative = inhibition in assay [3] is 1.95% (inactive). Also, the max response was found to be 6.93% in assay [3] (setting [6]) and 10.6% in assay [3] (setting [7]).

In the case of `COc1cc(-c2cc(=O)c3c(O)c(OC)c(OC)c(OC)c3o2)cc(OC)c1OC`, the Potency entry in assay [5], in assay [1], in assay [2] and in assay [4] was “inactive” throughout. Moreover, the activity change, negative = inhibition in assay [3] was 0.715% (inactive). Moreover, the max response came to 5.14% in assay [3] (setting [6]) and 8.84% in assay [3] (setting [7]).

Regarding `CCCC1OC2CC3C4CCC5=CC(=O)C=CC5(C)C4C(O)CC3(C)[C@]2(C(=O)CO)O1` (stereo partly specified), the Potency result in assay [5], in assay [2] and in assay [4] was “inactive” throughout. In addition, in assay [3], the activity change, negative = inhibition was 8.38% (inactive). Further, the max response in assay [3] (setting [6]) was found to be 24.3%; in assay [3] (setting [7]), 37.9%.

As for `COc1ccc(C2CC(=O)c3c(O)cc(O)cc3O2)cc1O` (stereo unspecified), the Potency result in assay [5], in assay [1], in assay [2] and in assay [4] was “inactive” in each case. The activity change, negative = inhibition in assay [3] was 3.83% (inactive). Moreover, the values for the max response in assay [3] (setting [6]) and in assay [3] (setting [7]) were 3.05% and 6.13%, respectively.

Turning to `C#C[C@@]1(O)CCC2C3CCC4=CC(=O)CCC4C3CC[C@@]21CC` (stereo partly specified), the Potency entry in assay [5], in assay [1], in assay [2] and in assay [4] was “inactive” throughout. In assay [3], the activity change, negative = inhibition was 8.95% (inactive). Also, the values for the max response in assay [3] (setting [6]) and in assay [3] (setting [7]) were 17.8% and 32.9%, respectively.

Regarding `CCOC(=O)C(CCc1ccccc1)NC(C)C(=O)N1CCCC1C(=O)O` (stereo unspecified), the Potency entry in assay [1], in assay [2] and in assay [4] was “inactive” each time. Besides, in assay [3], the activity change, negative = inhibition was 10.8% (inactive). For the same compound, the max response in assay [3] (setting [6]) stood at 9.89%; in assay [3] (setting [7]), 24.1%.

Regarding `CC(C)CC(NC(=O)OCC1c2ccccc2-c2ccccc21)C(=O)O` (stereo unspecified), the Potency entry in assay [1] and in assay [4] was “inactive” throughout. Also, in assay [3], the activity change, negative = inhibition is 2.46% (inactive). For the same compound, the max response turned out to be 10.8% in assay [3] (setting [6]) and 14.5% in assay [3] (setting [7]).

As for `COc1ccc(C2Oc3cc(OC)cc(OC)c3CC2O)cc1` (stereo unspecified), the Potency result in assay [5], in assay [1], in assay [2] and in assay [4] was “inactive” in each case. Besides, the activity change, negative = inhibition in assay [3] is 5.15% (inactive). For the same compound, the max response in assay [3] (setting [6]) was 15.1%; in assay [3] (setting [7]), 23.9%.

On to `C=C[C@]1(C)CC(=O)[C@@]2(O)[C@@]3(C)C(O)CCC(C)(C)C3C(O)C(OC(C)=O)[C@@]2(C)O1` (stereo partly specified), for which the Potency entry in assay [5], in assay [2] and in assay [4] was “inactive” each time. In assay [3], the activity change, negative = inhibition is 3.86% (inactive). The max response in assay [3] (setting [6]) came to 19.4%; in assay [3] (setting [7]), 25.9%.

Take `S=c1ccss1`: the Potency entry in assay [5], in assay [2] and in assay [4] was “inactive” each time. Further, the activity change, negative = inhibition in assay [3] was 7.62% (inactive). Also, the max response in assay [3] (setting [6]) worked out at 5.82%; in assay [3] (setting [7]), 13.7%.

`CC1(C)C2(Cl)C(Cl)C(Cl)C(Cl)(C(Cl)Cl)C1(Cl)C2Cl` (stereo unspecified): the Potency entry in assay [1], in assay [2] and in assay [4] was “inactive” each time. In addition, the activity change, negative = inhibition in assay [3] is 3.3% (inactive). Moreover, the max response in assay [3] (setting [6]) is 3.76%; in assay [3] (setting [7]), 3.86%.

As to `CC1=C(C(=O)O)N2C(=O)C(NC(=O)C(N)c3ccc(O)cc3)C2SC1` (stereo unspecified), the Potency result in assay [1], in assay [2] and in assay [4] was “inactive” each time. Moreover, the activity change, negative = inhibition in assay [3] was 7.51% (inactive). Further, the max response in assay [3] (setting [6]) was 4.8%; in assay [3] (setting [7]), 14.9%.
